# Assay results: the supplement of paper PMC8728848
# The sample as a whole holds a higher share of the strongest signals than the screen did.
# B1: FaeGad (Escherichia coli) (protein)
# chain: WMTGDFNGSVDIGGSITADDYRQKWEWEVGTGLNGFGSVLNDLTNGGTKLTITVTGNKPILLGRTKEAFATPVTSGVDGIPHIAFTDYEGASVELRNPDGETEKGLTYFVLPMKNAEGTKVGSVKVNASYAGALGRGGVTSADGELMSLFAEGSHAIFYGGLPTNVKNSELKGGSAAAARTELFGSLSKNDILGQIQRVNANITSLVNVPGSFNENMAYTDGSVVSVAYALGIANGQTIEATFNQAVTTSTQWSAPLNVAITYY
# Key:
# Experiment in all cases: glycan array binding signal (z-score within array); higher = stronger binding
# Conditions in all cases: glycan notation: IUPAC condensed, linker removed
# [1] = biological target: Fuc(a1-2)Gal(b1-3)GalNAc(b1-3)Gal(a1-4)Gal(b1-4)Glc
# Procedure, shortened: (§1)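 Columns mapping to the same glycan were averaged after glycan names were converted to IUPAC-condensed notation. The data come from 3228 arrays in the Consortium for Functional Glycomics database, limited to those with an available protein sequence. Binding is reported as a within-array Z-score averaged across arrays of one protein sequence and across linkers.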
# [2] = biological target: Fuc(a1-2)GlcNAc
# Procedure, shortened: as §1
# [3] = biological target: Gal(a1-6)Glc
# Procedure, shortened: as §1
# [4] = biological target: Gal(b1-3)[Fuc(a1-4)]GlcNAc(b1-3)Gal(b1-4)[Fuc(a1-3)]GlcNAc
# Procedure, shortened: as §1
# [5] = biological target: Gal(b1-4)Glc6S
# Procedure, shortened: as §1
# [6] = biological target: Gal(b1-4)GlcNAc(b1-3)Gal(b1-4)Glc
# Procedure, shortened: as §1
# [7] = biological target: Glc(a1-4)Glc
# Procedure, shortened: as §1
# [8] = biological target: Glc(a1-6)Glc(a1-6)Glc
# Procedure, shortened: as §1
# [9] = biological target: Glc(b1-4)Glc
# Procedure, shortened: as §1
# [10] = biological target: GlcNAc(a1-3)Gal(b1-4)GlcNAc
# Procedure, shortened: as §1
# [11] = biological target: GlcNAc(b1-4)GlcNAc(b1-4)GlcNAc
# Procedure, shortened: as §1
# [12] = biological target: Man(a1-2)Man(a1-2)Man(a1-6)[Man(a1-3)]Man
# Procedure, shortened: as §1
# [13] = biological target: Neu5Ac(a2-3)Gal(b1-4)[Fuc(a1-3)]GlcNAc
# Procedure, shortened: as §1
# [14] = biological target: Neu5Ac(a2-3)Gal(b1-4)[Fuc(a1-3)]GlcNAc(b1-3)Gal(b1-4)[Fuc(a1-3)]GlcNAc(b1-3)Gal(b1-4)[Fuc(a1-3)]GlcNAc
# Procedure, shortened: as §1
# [15] = biological target: Neu5Ac(a2-3)GalNAc
# Procedure, shortened: as §1
# [16] = biological target: Neu5Ac(a2-6)Gal(b1-4)GlcNAc(b1-3)Gal(b1-4)GlcNAc
# Procedure, shortened: as §1
# [17] = biological target: Neu5Ac(a2-6)Gal(b1-4)GlcNAc(b1-3)Gal(b1-4)[Fuc(a1-3)]GlcNAc(b1-3)Gal(b1-4)[Fuc(a1-3)]GlcNAc
# Procedure, shortened: as §1
# [18] = biological target: Neu5Ac(a2-8)Neu5Ac(a2-8)Neu5Ac
# Procedure, shortened: as §1
binder,measurement,setting,value
B1,glycan array binding signal (z-score),[1],-0.404
same,glycan array binding signal (z-score),[2],-0.247
same,glycan array binding signal (z-score),[3],0.615
same,glycan array binding signal (z-score),[4],0.979
same,glycan array binding signal (z-score),[5],0.601
same,glycan array binding signal (z-score),[6],0.629
same,glycan array binding signal (z-score),[7],9.55
same,glycan array binding signal (z-score),[8],10.2
same,glycan array binding signal (z-score),[9],3.57
same,glycan array binding signal (z-score),[10],0.188
same,glycan array binding signal (z-score),[11],0.137
same,glycan array binding signal (z-score),[12],1.83
same,glycan array binding signal (z-score),[13],-0.45
same,glycan array binding signal (z-score),[14],-0.187
same,glycan array binding signal (z-score),[15],-0.452
same,glycan array binding signal (z-score),[16],-0.289
same,glycan array binding signal (z-score),[17],-0.414
same,glycan array binding signal (z-score),[18],-0.377
